Where “and” joins values, the source holds several entries; their conditions need not be identical. Equal entries are not always repeated. Where two headings read alike, the source gives them in different places.
Experiments:
PIKFYVE = settings: concentration: 1 μM, replicates: in singlicate; n = 1
PIM1 = settings: concentration: 1 μM, replicates: in singlicate, n = 1
PIM2 = settings: concentration: 1 μM, replicates: in singlicate; n = 1
PIM3 = settings: concentration: 1 μM, replicates: in singlicate, n = 1
PIP5K1A = settings: concentration: 1 μM, replicates: in singlicate, n = 1
PIP5K1C = settings: concentration: 1 μM, replicates: in singlicate, n = 1
PIP5K2B = settings: concentration: 1 μM, replicates: in singlicate, n = 1
PIP5K2C = tested on: T1, PIP5K2C; settings: concentration: 1 μM, replicates: in singlicate, n = 1
T1 construct: gene PIP4K2C

PKAC-alpha = tested on: T2, PKAC-alpha; settings: concentration: 1 μM, replicates: in singlicate, n = 1
T2 construct: gene PRKACA

PKAC-beta = tested on: T3, PKAC-beta; settings: concentration: 1 μM, replicates: in singlicate, n = 1
T3 construct: gene PRKACB
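Note: KINOMEscan kinase panel screen.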

| SMILES | %Inh (PIKFYVE) [%] | %Inh (PIM1) [%] | %Inh (PIM2) [%] | %Inh (PIM3) [%] | %Inh (PIP5K1A) [%] | %Inh (PIP5K1C) [%] | %Inh (PIP5K2B) [%] | %Inh (PIP5K2C) [%] | %Inh (PKAC-alpha) [%] | %Inh (PKAC-beta) [%] | %Inh (PIM1; 1 µM) | %Inh (PIM3; 1 µM) | %Inh (PIP5K1A; 1 µM) | %Inh (PIP5K1C; 1 µM) | %Inh (PIP5K2B; 1 µM) | %Inh (PIP5K2C; 1 µM) | %Inh (PKAC-alpha; 1 µM) | %Inh (PKAC-beta; 1 µM) |
| --- | --- | --- | --- | --- | --- | --- | --- | --- | --- | --- | --- | --- | --- | --- | --- | --- | --- | --- |
| COc1ccc(Nc2nccc(N3CCC(NC(=O)Nc4cccc(C(C)=O)c4)C3)n2)cc1 (stereo not drawn) [GSK1379731] | 0 | 0 | 0 | 0 | 0 | 24 | 12 | 3 | 2 | 0 |  |  |  |  |  |  |  |  |
| O=C1Cc2cc(Nc3nc(NCc4cccc(S(=O)(=O)C(F)(F)F)c4)ncc3C(F)(F)F)ccc2N1 | 6 | 100 | 0 | 6 | 13 | 3 | 20 | 0 | 0 | 7 |  |  |  |  |  |  |  |  |
| Cc1nnc(-c2ccc3occ(-c4ccc(C(C)O)cc4)c3c2)o1 (stereo not drawn) | 0 | 24 | 80 | 31 | 0 | 4 | 27 | 17 | 7 | 17 |  |  |  |  |  |  |  |  |
| Cn1cc(-c2ccc3c(c2)CCN3C(=O)Cc2ccccc2Cl)c2c(N)ncnc21 [GSK2608885] | 0 | 10 | 0 | 0 | 0 | 7 | 0 | 90.5 | 45 | 34 |  |  |  |  |  |  |  |  |
| CC(=O)Nc1ccc(COc2ccc(Nc3ccnc4cc(-c5ccccn5)ccc34)cc2)cc1.Cl [GW440148] | 2 | 17 | 0 | 0 | 0 | 44 | 0 | 23 | 0 | 0 |  |  |  |  |  |  |  |  |
| NS(=O)(=O)CCc1cccc(Nc2nccc(-c3c(-c4cccc(NC(=O)c5c(F)cccc5F)c4)nn4ccccc34)n2)c1 [GSK336735] | 0 | 0 | 0 | 0 | 0 | 36 | 0 | 17 | 38 | 37 |  |  |  |  |  |  |  |  |
| c1ccc(-c2cc(-c3c[nH]nc3-c3ccccn3)ccn2)cc1 [GW576604] | 0 | 0 | 0 | 0 | 19 | 58 | 0 | 30 | 5 | 0 |  |  |  |  |  |  |  |  |
| CCCCCc1nc2c(N)ncnc2n1CCCCC [SKF-97255] | 0 | 0 | 5 | 7 | 1 | 0 | 0 | 0 | 24 | 0 |  |  |  |  |  |  |  |  |
| Cc1cccc(-c2nc(-c3ccc(S(C)(=O)=O)cc3)sc2-c2ccncc2)c1 | 25 | 13 | 2 | 12 | 22 | 2 | 55 | 0 | 0 | 0 |  |  |  |  |  |  |  |  |
| O=C(NCCNc1ccnc(Nc2ccc(F)cc2)n1)c1cc2ccccc2s1 [GSK1379874] | 0 | 0 | 0 | 0 | 0 | 0 | 8 | 42 | 0 | 0 |  |  |  |  |  |  |  |  |
| NCC(NC(=O)c1cc(-c2cn[nH]c2)c(-c2ccnc3[nH]ccc23)s1)c1ccccc1.O=C(O)C(F)(F)F.O=C(O)C(F)(F)F (stereo not drawn) [GSK1325775] | 0 | 39 | 16 | 41 | 50 | 80 | 71 | 49 | 98.7 | 98 |  |  |  |  |  |  |  |  |
| CNc1ncnc2[nH]ncc12 [SKF-18355] | 11 | 0 | 8 | 0 | 22 | 0 | 0 | 0 | 31 | 16 |  |  |  |  |  |  |  |  |
| CSc1ccc(-c2cc3ncnc(SCC(=O)O)c3s2)cc1 | 28 | 0 | 0 | 0 | 0 | 0 | 20 | 7 | 0 | 0 |  |  |  |  |  |  |  |  |
| Cl.Nc1ncnc2occ(-c3ccc(NC(=O)Nc4cc(C(F)(F)F)ccc4F)cc3)c12 [SB-707548] | 25 | 23 | 0 | 0 | 28 | 57 | 36 | 45 | 9 | 0 |  |  |  |  |  |  |  |  |
| Cc1ccc(C(=O)NCC(N)=O)cc1-n1c(C)cc(OCc2ccc(F)cc2F)c(Br)c1=O | 20 | 23 | 19 | 17 | 14 | 46 | 0 | 31 | 7 | 0 |  |  |  |  |  |  |  |  |
| O=C(NOCC1CC1)c1ccc(F)c(F)c1Nc1ccc(I)cc1Cl | 40 | 0 | 0 | 0 | 0 | 3 | 0 | 0 | 0 | 0 |  |  |  |  |  |  |  |  |
| Cc1cccc(-c2nc(Nc3ccc4ncsc4c3)c3ccccc3n2)n1 [GW867588] | 54 | 9 | 0 | 16 | 27 | 4 | 0 | 18 | 11 | 21 |  |  |  |  |  |  |  |  |

| SMILES | %Inh (PIKFYVE) [%] | %Inh (PIM1) [%] | %Inh (PIM2) [%] | %Inh (PIM3) [%] | %Inh (PIP5K1A) [%] | %Inh (PIP5K1C) [%] | %Inh (PIP5K2B) [%] | %Inh (PIP5K2C) [%] | %Inh (PKAC-alpha) [%] | %Inh (PKAC-beta) [%] | %Inh (PIM1; 1 µM) | %Inh (PIM3; 1 µM) | %Inh (PIP5K1A; 1 µM) | %Inh (PIP5K1C; 1 µM) | %Inh (PIP5K2B; 1 µM) | %Inh (PIP5K2C; 1 µM) | %Inh (PKAC-alpha; 1 µM) | %Inh (PKAC-beta; 1 µM) |
| --- | --- | --- | --- | --- | --- | --- | --- | --- | --- | --- | --- | --- | --- | --- | --- | --- | --- | --- |
| O=c1cc(N2CCOCC2)nc2n(Cc3cccc4ccccc34)ccn12 [GSK2333389] | 0 | 0 | 0 | 0 | 0 | 0 | 40 | 0 | 0 | 8 |  |  |  |  |  |  |  |  |
| CN1c2ccc(CNc3ccc(F)cc3)cc2-c2c(cnn2C)S1(=O)=O | 17 | 0 | 14 | 5 | 5 | 23 | 0 | 24 | 5 | 0 |  |  |  |  |  |  |  |  |
| COc1cc2ncn(-c3cc(OCc4sccc4Cl)c(C(N)=O)s3)c2cc1OC [GSK448459] | 0 | 11 | 0 | 0 | 41 | 79 | 20 | 50 | 0 | 0 |  |  |  |  |  |  |  |  |
| O=C(c1ccc(-c2cc(-c3c[nH]nc3-c3ccccn3)ccn2)cc1)N1CCOCC1 [GW812171] | 0 | 24 | 0 | 15 | 0 | 0 | 0 | 67 | 0 | 3 |  |  |  |  |  |  |  |  |
| O=c1cc(N2CCOCC2)nc2n(Cc3cccc(C(F)(F)F)c3)ccn12 [GSK2297543] | 0 | 11 | 0 | 0 | 0 | 28 | 9 | 1 | 0 | 8 |  |  |  |  |  |  |  |  |
| CCc1ccnc(/C=C/c2n[nH]c3cc(Sc4ccccc4C(=O)NC)ccc23)c1 | 0 | 0 | 0 | 0 | 5 | 0 | 27 | 0 | 0 | 0 |  |  |  |  |  |  |  |  |
| O=c1cc(N2CCOCC2)nc2n(Cc3cccc(F)c3)ccn12 [GSK2297430] | 0 | 11 | 0 | 0 | 0 | 21 | 21 | 0 | 12 | 12 |  |  |  |  |  |  |  |  |
| Cc1c(Cn2c(C)nn3c(=O)cc(N4CCOC(C)C4)nc23)cccc1C(F)(F)F (stereo not drawn) [GSK2344444] | 46 | 11 | 0 | 0 | 0 | 0 | 0 | 0 | 4 | 17 |  |  |  |  |  |  |  |  |
| NCCNS(=O)(=O)c1ccc(-c2ccnc3[nH]ccc23)cc1 [GSK977617] | 0 |  | 0 |  |  |  |  |  |  |  | 56% and 35% | 40% and 0% | 61% and 30% | 83% and 62% | 76% and 35% | 17% and 13% | 99.3% and 98.8% | 99.2% and 98.3% |
| Fc1ccc(-c2ncn(CCCN3CCOCC3)c2-c2cccnc2)cc1 [SB-211743] | 0 | 12 | 2 | 0 | 5 | 0 | 5 | 0 | 0 | 25 |  |  |  |  |  |  |  |  |
| O=C(NCCCN1CCOCC1)c1cccc(Nc2nccc(Nc3ccc(Oc4ccccc4)cc3)n2)c1 [GW663929] | 37 | 22 | 0 | 4 | 18 | 0 | 0 | 83 | 4 | 0 |  |  |  |  |  |  |  |  |
| COc1ccc(CNC(=O)NC2CCN(c3ccnc(Nc4ccc(OC)cc4)n3)C2)cc1 (stereo not drawn) [GSK1379727] | 29 | 0 | 0 | 0 | 0 | 57 | 4 | 33 | 0 | 0 |  |  |  |  |  |  |  |  |
| CCn1cnc2c(N)ncnc21 [GW345098] | 0 | 0 | 0 | 0 | 0 | 0 | 0 | 0 | 8 | 14 |  |  |  |  |  |  |  |  |
| Cc1cccc(Cn2ccn3c(=O)cc(N4CCOCC4)nc23)c1 [GSK2297542] | 0 | 29 | 0 | 13 | 0 | 36 | 2 | 6 | 16 | 1 |  |  |  |  |  |  |  |  |
| COc1cc2c(cc1OC[C@@H](O)CO)ncc1c3ccc(C#N)cc3[nH]c21 | 56 | 0 | 81 | 35 | 38 | 47 | 42 | 76 | 0 | 0 |  |  |  |  |  |  |  |  |
| Cc1cn2c(=O)cc(N3CCOCC3)nc2n1Cc1cccc(Cl)c1Cl [GSK2334006] | 50 | 10 | 0 | 0 | 0 | 30 | 0 | 10 | 3 | 29 |  |  |  |  |  |  |  |  |

— article PMC5540273 (PLoS ONE, 2017)
